Measured values from PubChem BioAssay AID602449 (Sanford-Burnham Center for Chemical Genomics, 2012).
About 5,000 (1.4%) of roughly 360,000 compounds were called active.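 How the source made its calls: active means inhibition of 50% or more, scaled per plate between neutral and stimulator controls; inactive means the rest.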 Shown is part of a subset that was picked to be rich in actives.

Experiment: blockers of Ca2+-induced mitochondrial swelling – biochemical, isolated mouse mitochondria, absorbance, primary screen (AID 602449);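 further: 0% = DMSO wells given calcium and 100% = 1 mM EGTA wells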
Settings: 30 min, at 10 µM, hits give high values

inhibition, active:
CCCc1cc(=S)n2c([nH]c3ccccc32)c1C#N 94.4%
O=C(c1ccc(Cl)cc1)c1ccc(OCC(O)CN2CCCCC2)cc1 (centres undefined) 96.3%
Cc1ccc(CC(=O)Nc2ccc(OC(F)F)c(Cl)c2)cc1C 60%
CCC(C)N1C(=O)S/C(=C/c2ccc(Sc3nc4ccccc4[nH]3)o2)C1=O (centres undefined) 91.9%
CC(C)S(=O)(=O)c1csc(NC(=O)Nc2ccc(Cl)cc2)c1Cl 88.8%
c1ccc(-c2cc3c(NCC4COc5ccccc5O4)ncnc3s2)cc1 (centres undefined) 91.4%
Cc1ccc(NC(=S)NC(NC(=O)Cc2cccc3ccccc23)C(Cl)(Cl)Cl)cc1 (centres undefined) 55.5%
Brc1ccc(CSc2ccc(-c3ccco3)nn2)cc1 57.6%
COc1ccccc1Oc1ccc(S(=O)(=O)Nc2cccnc2)cc1 82.5%
CCCCCOC(=O)NCCOC(=O)Nc1ccc(C(=O)OCC)cc1 62.1%
COc1ccc(CNc2ncnc3ccccc23)cc1 70.5%
Fc1cc(F)c2nc(Nc3nc4c(F)cccc4s3)sc2c1 94.3%
Cc1nc2c(OCc3ccc(Cl)cc3Cl)cccn2c1N(C)CC1CC1 82.3%

inhibition, inactive:
COc1ccc(C(C)NC(=O)C2CCCC2)cc1 (centres undefined) 0.1%
COc1cc(NC(=O)c2[nH]cnc2C(N)=O)cc(C(=O)Nc2cccc(C(F)(F)F)c2)c1 0%
Cc1ccc(C)c(NC(=S)NCC(c2cccnc2)N2CCOCC2)c1 (centres undefined) -1.7%
Cc1cc(Br)ccc1NC(=O)c1cnc(N2CCN(c3ccccn3)CC2)c2ccccc12 0.4%
CC1CCN(C(=O)c2ccccc2NC(=O)Cc2ccccc2)CC1 2%
Cc1cc(C)n2c(NCc3ccccc3)c(CC(C)C)nc2n1 0.4%
COCCNC(=O)CSc1nc2sccc2c(=O)n1-c1ccccc1 0%
CCCCN(C(=O)/C=C/c1ccco1)c1c(N)n(CC(C)C)c(=O)[nH]c1=O 0%
Cc1c(C(=O)NCCN2C(=O)S/C(=C\c3cccs3)C2=O)cccc1[N+](=O)[O-] 1.1%
O=C(Nc1cccc(S(=O)(=O)NC2=NCCC2)c1)c1ccc(F)cc1F -0.6%
COc1ccc(OCCCC(=O)OC(C)C(=O)Nc2ccccc2[N+](=O)[O-])cc1 (centres undefined) 0.5%
Cc1cc(C(=O)O)c(S(C)(=O)=O)s1 0%
CCc1nn(CC(=O)N2CCN(CC)CC2)c(=O)c2cccn12 -0.4%
CCN1CCN(Cc2c(O)ccc3c(=O)c(-c4ccc(OC)c(OC)c4)c(C(F)(F)F)oc23)CC1 -2%
O=C(CN1CCOCC1)N1CCCc2c1c(=O)oc1ccc(OCc3ccccc3)cc21 5.1%
CCc1oc(-c2ccc(OC)cc2)c(C(=O)OCCCCCO)c1C(C)OCCO (centres undefined) 0.2%
O=[N+]([O-])c1cccc(C=NN=Cc2ccccc2O)c1 2.1%
O=C1CSc2ccc(S(=O)(=O)NCc3ccccc3)cc2N1 -1.3%
COc1cc(CCC(=O)Nc2ccncc2Cl)cc(OC)c1OC 0.5%
Cc1ccccc1CNC(=O)CCC(=O)N1Cc2ccccc2Oc2ncccc21 -0.6%
COc1cc(OC)cc(/C(N)=N/O)c1 0.6%
O=C1CCCCC1Sc1ccc(Cl)cc1[N+](=O)[O-] (centres undefined) -0.4%
C[C@H](CO)N1C[C@H](C)[C@@H](CN(C)C(=O)NC2CCCCC2)Oc2ccc(NC(=O)c3ccncc3)cc2C1=O -0.8%
CC1CCCC(NC(=O)c2cccc(N3CCCC3=O)c2)C1C (centres undefined) -0.6%
CCOC(=O)c1sc(=NC(=O)/C=C/c2cccs2)n(C)c1C 1.4%
CC(C)c1ccc(CC(=O)N2CCC2(C)C(=O)NS(=O)(=O)c2ccc(C(C)(C)C)cc2)cc1 (centres undefined) 1.8%
O=C(NCc1cc(C(F)(F)F)cc(C(F)(F)F)c1)C1CC(c2cccc(F)c2)=NO1 (centres undefined) 2%
COc1ccc(CCNS(=O)(=O)c2cn(C)nc2C)cc1 -0.3%
COC(=O)[C@@]12C[C@@H](CC(=O)NCc3cccc(C(F)(F)F)c3)C(=O)N(Cc3ccco3)C1=CCC(C)(C)C2 -0.5%
O=C(CCn1nnc2ccccc2c1=O)N[C@@H](Cc1c[nH]c2ccccc12)C(=O)O 1.4%
CC(C)C(=O)N1c2ccccc2NC2=C(C(=O)CCC2)C1c1ccc(N(C)C)cc1 (centres undefined) 0.8%
CCOC(=O)C1CCN(C(=O)CSc2cc(=O)n(C)c3ccccc23)CC1 0.5%
C#CCCCc1nc2ccccc2c(=O)n1N 5.8%
COc1ccc(NC(=O)C(CC(C)C)NC(=O)C2CCC(C)CC2)cc1 (centres undefined) 0.1%
Cc1nc(SCC(=O)c2ccccc2)c([N+](=O)[O-])[nH]1 3.9%
COc1cccc(C(O)c2nc3ccccc3n2C)c1 (centres undefined) -0.2%
O=C(NCc1ccncc1)C1CCCN(S(=O)(=O)c2ccc(Br)cc2)C1 (centres undefined) -0.9%
CCC(C)[C@H]1COCCS(=O)(=O)N1Cc1ccc(C)cc1 (some centres undefined) -0.2%
COC(=O)c1ccccc1Sc1c(/C=N/OCc2ccc(Cl)cc2)c(C(F)(F)F)nn1C 2.3%
COc1cccc(CNc2nc3cc(-c4csc5ccccc45)sc3c(=O)n2C)c1 2.5%
CCOc1cccc2c1OC1(CCCCC1)N1N=C(c3cccnc3)CC21 (centres undefined) 0.5%
COc1ccc(CC(=O)N[C@@H](CCSC)c2nc3ccccc3[nH]2)cc1 -1.3%
Cc1cc(C(=O)OCC(=O)Nc2nnc(C(C)C)s2)c2ccccc2n1 22.9%
Cc1ccc(OCc2nnc(NC(=O)OCC(C)C)s2)cc1 0%
O=C1CCC(C(=O)OCC(=O)Nc2ccc(OC(F)F)cc2)=NN1 -0.6%
Cc1cc(C(=O)CSc2nc(N)cc(=O)[nH]2)c(C)n1CCc1ccc(Cl)cc1 -9%
